Only some compounds are listed: those with a hit (about 11% of all), similar ones and a draw of the others.
IL-1B inflam inh: blocks inflammasome-driven IL-1 beta release | activity change, % at 57.5 µM | AID 743279 | actives 4.7% (n = 360,000) | THP-1 LPS/ATP IL-1B secretion, AlphaLISA, 16 h; hits give low values; in the data active = activity change below about -50%; inconclusive = mostly about -30% to -49%
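THP-1 cells pretreated 1 hr with compounds (up to 57.5 uM final), then stimulated with LPS (250 ng/mL final) plus ATP (1.25 mM final); secreted IL-1B measured by AlphaLISA after 16 hr, decreased signal indicating inhibition.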
MCF10A rereplic: induces DNA re-replication in MCF 10a normal breast cells; actives 2.9% (n = 350,000); MCF 10A DNA re-replication, Hoechst nuclear intensity, 48 h; Potency, µM (titrated, usually from 46.1 µM), most hits filed as activators; note: nearly all actives have a fitted effect of over 50% in size
SW480 rerep: induces DNA re-replication in SW480 colon adenocarcinoma cells | SW480 DNA re-replication, Hoechst DNA content imaging, 48 h | Potency, µM (titrated, usually from 46.1 µM), actives largely listed as activators | actives 1.8% (n = 340,000); note: nearly all actives have a fitted effect of over 55% in size
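250 cells/well; 23 nL cpd via pin tool; 48 hr, 37 C, 5% CO2; Hoechst 40 min; imager read of total nuclear intensity, ex 405/em 500-530 nm.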
Gal4-VP16 FLuc: counter-screen for ROR gamma inhibitors: Gal4-VP16 reporter; Drosophila S2 Gal4-VP16 UAS-luciferase, luminescence, 20 h; Potency, µM (doses to about 53.6 µM), hits mostly inhibitors; actives 3.5% (n = 310,000);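 note: Gal4-VP16 expression switched on by copper sulfate through the metallothionein promoter; nearly all actives have a fitted effect of over 50% in size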
RORgamma inh: inhibitors of mouse ROR gamma transcriptional activity. AID 2551. Drosophila S2 Gal4-RORgamma UAS-luciferase reporter, 20 h. P51450. Potency, µM (titrated, usually from 53.6 µM), most hits filed as inhibitors. actives 5.4% (n = 310,000); note: nearly all actives have a fitted effect of over 60% in size
Target sequence (P51450 whole entry, looked up, the tested form may be a part): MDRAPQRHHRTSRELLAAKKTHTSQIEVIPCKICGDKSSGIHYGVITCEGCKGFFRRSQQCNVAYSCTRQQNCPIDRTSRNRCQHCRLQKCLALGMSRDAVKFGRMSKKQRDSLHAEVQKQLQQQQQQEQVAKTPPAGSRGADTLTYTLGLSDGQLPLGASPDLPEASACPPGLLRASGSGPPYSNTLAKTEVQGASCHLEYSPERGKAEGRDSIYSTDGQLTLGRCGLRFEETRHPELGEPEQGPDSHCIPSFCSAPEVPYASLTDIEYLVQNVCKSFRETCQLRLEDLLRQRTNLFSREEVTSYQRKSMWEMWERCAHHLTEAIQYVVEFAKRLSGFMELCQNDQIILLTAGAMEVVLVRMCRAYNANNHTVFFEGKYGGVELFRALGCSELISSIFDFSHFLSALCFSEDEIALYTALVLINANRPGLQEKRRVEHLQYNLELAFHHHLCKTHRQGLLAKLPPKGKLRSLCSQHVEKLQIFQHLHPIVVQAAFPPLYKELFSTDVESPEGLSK
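Schneider cells (Drosophila), stable Gal4 DBD–ROR gamma + UAS-luc; 1 hr cmpd preincubation; Cu2+ induction 700 uM final; 20 hr ambient; luminescence.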
Each line names hits and unclear results; the compound was inactive in the other large screens. Unless noted, calls come from the whole dose curve; as a rule, active = well fitted curve in the direction sought with a large enough effect; inconclusive = small, poorly fitted or top-dose-only effect, or another doubt; inactive = no such curve, though single readings can be large; an effect the other way counts as inactive or inconclusive.

Cc1cccc(C)c1N1C(=O)c2ccccc2NC(=O)C1C(=O)Nc1ccc2c(c1)OCCO2 (configuration not stated)	none (no result: MCF10A rereplic, SW480 rerep, Gal4-VP16 FLuc, RORgamma inh)
CC12CC3(C)CC(C)(C1)CC(C(=O)NCC(=O)O)(C2)C3	none
COc1ccc(C(=O)NCc2nnc(SCC(=O)Nc3cc(C)cc(C)c3)o2)cc1OC	none
COc1ccccc1/C=C/C=N/NC(=O)c1cc(-c2ccc(C)o2)[nH]n1	MCF10A rereplic inconclusive, SW480 rerep inconclusive, Gal4-VP16 FLuc inconclusive, RORgamma inh 13µM
S=C(Nc1cccc2ccccc12)NN1CCOCC1	Gal4-VP16 FLuc inconclusive, RORgamma inh 11µM
CC(C)CCOCC(O)CCC(=O)NNC(=S)Nc1ccccc1 (configuration not stated)	Gal4-VP16 FLuc inconclusive, RORgamma inh 11µM
Cc1cc(NS(C)(=O)=O)c(=O)n(Cc2cccc(C(F)(F)F)c2)c1	none (no result: MCF10A rereplic, SW480 rerep, Gal4-VP16 FLuc, RORgamma inh)
Cc1ccc2nc(SCC(=O)Nc3ccccc3N3CCOCC3)c(C#N)cc2c1	MCF10A rereplic inconclusive, SW480 rerep inconclusive, Gal4-VP16 FLuc inconclusive
CC1(C(=O)Nc2cccc3cccnc23)CCN1Cc1cccc2c1OCO2 (configuration not stated)	none (no result: MCF10A rereplic, SW480 rerep, Gal4-VP16 FLuc, RORgamma inh)
Cc1cc(C)cc(OCC(O)CN2CCN(Cc3ccc4c(c3)OCO4)CC2)c1 (configuration not stated)	MCF10A rereplic 16µM
CC1CCCCC1NC(=O)CCCn1c(=S)[nH]c2ccccc2c1=O (configuration not stated)	RORgamma inh inconclusive
CCCN(CC(=O)Nc1ccccc1OC)C(=O)c1ccc2[nH]c3c(c2c1)CC(C)CC3 (configuration not stated)	IL-1B inflam inh -59, MCF10A rereplic inconclusive (no result: Gal4-VP16 FLuc, RORgamma inh)
C/C(=N/NC(=O)c1ccc(Br)o1)C(C)C	SW480 rerep 0.52µM
COc1ccccc1NC(=O)CSc1nc(C)c2c(c1C#N)CCCC2	none
COC(=O)CSc1nnc(NC(=O)c2ccc3c(c2)OCO3)s1	Gal4-VP16 FLuc inconclusive, RORgamma inh 6.31µM
Cn1nccc1-c1ccc(C(=O)Nc2cccc(NS(C)(=O)=O)c2)c2occc12	IL-1B inflam inh -50 (no result: MCF10A rereplic, SW480 rerep, Gal4-VP16 FLuc, RORgamma inh)
C=CCOC(=O)N[C@H](/C(C(=O)OC)=C(\C)NCc1ccccc1)c1cccc(C(F)(F)F)c1	none (no result: IL-1B inflam inh, MCF10A rereplic, SW480 rerep)
C[C@@H]1CN([C@H](C)CO)S(=O)(=O)c2ccc(C3=CCCCC3)cc2O[C@H]1CN(C)C(=O)Cc1cccnc1	none (no result: MCF10A rereplic, SW480 rerep, Gal4-VP16 FLuc, RORgamma inh)
O=C1NC[C@H](c2ccccc2)N(CCC23CC4CC(CC(C4)C2)C3)C1=O	none (no result: Gal4-VP16 FLuc, RORgamma inh)
Cc1ccc(OCc2cc(C(=O)N3CCN(C4CCCCC4)CC3)no2)cc1C	MCF10A rereplic 11.6µM, RORgamma inh inconclusive
COCCCn1[nH]c2c3c(ccc2c1=O)C(=O)c1ccccc1C3=O	MCF10A rereplic inconclusive, SW480 rerep inconclusive, Gal4-VP16 FLuc inconclusive, RORgamma inh 16µM
CCCc1ccc(Oc2cc(NN3CCCCC3)c([N+](=O)[O-])cc2[N+](=O)[O-])cc1	MCF10A rereplic inconclusive, SW480 rerep inconclusive
COCCCN1CN(Cc2ccccc2)CNC1=S	Gal4-VP16 FLuc inconclusive, RORgamma inh 11.2µM
NC(=O)C1(Nc2ccc(C(=O)O)cc2)CCCC1	none (no result: Gal4-VP16 FLuc, RORgamma inh)
CCCn1nnnc1NCc1cc(Br)ccc1OC	Gal4-VP16 FLuc inconclusive
Cc1nc(C)c(C(=O)Nc2cccc(F)c2)s1	none
CCOC(=O)c1c(C)[nH]c(C)c1C(=O)COC(=O)c1nn(CC)c(=O)c2ccccc12	none (no result: MCF10A rereplic, SW480 rerep, Gal4-VP16 FLuc, RORgamma inh)
C(=Cc1c[nH]c2ccccc12)c1nccc2ccccc12	IL-1B inflam inh -82.0, MCF10A rereplic 1.64µM, SW480 rerep 6.51µM (no result: Gal4-VP16 FLuc, RORgamma inh)
CCOC(=O)C1(CCCc2ccccc2)CCN(C(=O)C2=C(C)OCCO2)CC1	IL-1B inflam inh -80.4, RORgamma inh inconclusive
CNC(=O)c1[nH]cnc1C(=O)Nc1ccc(C)cc1	Gal4-VP16 FLuc 4.47µM, RORgamma inh 3.98µM
CC(C)C(c1nnnn1C(C)(C)C)N1CCC(Cc2ccccc2)CC1 (configuration not stated)	IL-1B inflam inh -76, MCF10A rereplic 21µM, Gal4-VP16 FLuc 22µM, RORgamma inh inconclusive
CC(C)C[C@H]1CN([C@@H](Cc2ccc(O)cc2)CN2CCCC2CN2C(=S)NC[C@@H]2Cc2ccccc2)C(=S)N1CC1CCCCC1 (some centres not stated)	none (no result: MCF10A rereplic, SW480 rerep, Gal4-VP16 FLuc, RORgamma inh)
N#CC1=C2SCC(O)(c3ccccc3)N2C(=O)CC1c1cccs1 (configuration not stated)	IL-1B inflam inh inconclusive, MCF10A rereplic 1.3µM, SW480 rerep 7.31µM, Gal4-VP16 FLuc inconclusive, RORgamma inh inconclusive
N=c1c(C(=O)NC2CCCC2)cc2c(=O)n3ccccc3nc2n1CC1CCCO1 (configuration not stated)	MCF10A rereplic inconclusive, SW480 rerep inconclusive
CCOc1ccc(N2C(=O)CC(Sc3nnnn3-c3ccccc3)C2=O)cc1 (configuration not stated)	IL-1B inflam inh -57, MCF10A rereplic inconclusive, SW480 rerep 16µM, Gal4-VP16 FLuc inconclusive, RORgamma inh 4µM
OC1OC[C@H](O)[C@@H](O)[C@H]1O (some centres not stated)	none (no result: IL-1B inflam inh, MCF10A rereplic, SW480 rerep)
CC(=O)C1=C(C)NC(SCC(=O)c2cc(Cl)ccc2Cl)=C(C#N)C1c1ccco1 (configuration not stated)	IL-1B inflam inh inconclusive, MCF10A rereplic inconclusive, SW480 rerep inconclusive, Gal4-VP16 FLuc 3.5µM, RORgamma inh 6.3µM
Cc1ccc([C@@H]2C[C@H]3[C@@H](CN2S(=O)(=O)c2ccc(Cl)cc2)C(=O)C[C@@H](c2ccc(Cl)cc2)N3S(=O)(=O)c2ccccc2C)cc1	none (no result: MCF10A rereplic, SW480 rerep, Gal4-VP16 FLuc, RORgamma inh)
COc1cccc(N2CCN(C3C4CC5CC(C4)CC3C5)CC2)c1 (configuration not stated)	MCF10A rereplic inconclusive
O=C(Cn1cnc([N+](=O)[O-])n1)N/N=C/c1ccc(O)cc1O	SW480 rerep 12µM
COc1cccc(Nc2ncc3nc(-c4ccc(F)cc4)c(=O)n(CCC#N)c3n2)c1	none (no result: IL-1B inflam inh, MCF10A rereplic, SW480 rerep)
O=[N+]([O-])c1ccc2c(c1N1CCCCC1)=NC1(CCCCC1)[N+]=2[O-]	MCF10A rereplic inconclusive, SW480 rerep inconclusive
O=[N+]([O-])c1ccc(CSc2nc3ccccc3o2)cc1	none
COc1ccc(-c2cnc(N)n2C)cc1	MCF10A rereplic inconclusive
CCc1sc(C(=O)Nc2ccc(NC(C)=O)cc2)cc1C	IL-1B inflam inh inconclusive, RORgamma inh inconclusive
CCCCCCC1CC(CC(=O)Nc2ccc([N+](=O)[O-])cc2)C(=O)O1 (configuration not stated)	IL-1B inflam inh -61, Gal4-VP16 FLuc inconclusive, RORgamma inh inconclusive
COc1ccc2nc(NC(=O)c3ccc(F)cc3)sc2c1	RORgamma inh 11µM
Cc1ccc(S(=O)(=O)N(CC(=O)NC2CC3CCC2C3)c2ccccc2)cc1 (configuration not stated)	none (no result: MCF10A rereplic, SW480 rerep, Gal4-VP16 FLuc, RORgamma inh)
C[C@H](CO)N1C[C@H](C)[C@@H](CN(C)S(=O)(=O)c2cccs2)Oc2ccc(NS(=O)(=O)c3ccccc3)cc2CC1=O	MCF10A rereplic inconclusive (no result: Gal4-VP16 FLuc, RORgamma inh)
COc1cc(OC)cc(C(=O)NCC(C)NC(=O)c2cc(OC)cc(OC)c2)c1 (configuration not stated)	none (no result: Gal4-VP16 FLuc, RORgamma inh)
Cc1ccc(S(=O)(=O)NC(=O)C2(C)CCN2C(=O)C2(c3ccc(Cl)cc3)CCC2)nc1 (configuration not stated)	none (no result: MCF10A rereplic, SW480 rerep, Gal4-VP16 FLuc, RORgamma inh)
CCOC(=O)c1nn(-c2ccccc2)c2nnc(Cc3ccc(Cl)cc3)c(=O)n12	none
NC(Cc1ccc(C(F)(F)F)cc1)c1csc(Nc2nccc(C(F)(F)F)n2)n1 (configuration not stated)	none (no result: MCF10A rereplic, SW480 rerep, Gal4-VP16 FLuc, RORgamma inh)

Assay outcomes from PubChem BioAssay.
